# Data: the supplement of paper PMC6411743
# ± gives the standard deviation of the averaged measurements. About 6,500 targets were measured; listed, in parts, are those with the largest changes and a random draw of the rest.
# Experiments:
# Experiment in all cases: NP40-soluble protein abundance relative to vehicle (solubility fold change) (ratio); higher = more soluble protein in presence of ATP
# GBP1 = biological target: T1, GBP1 (UniProt P32455)
# T1 sequence (whole entry): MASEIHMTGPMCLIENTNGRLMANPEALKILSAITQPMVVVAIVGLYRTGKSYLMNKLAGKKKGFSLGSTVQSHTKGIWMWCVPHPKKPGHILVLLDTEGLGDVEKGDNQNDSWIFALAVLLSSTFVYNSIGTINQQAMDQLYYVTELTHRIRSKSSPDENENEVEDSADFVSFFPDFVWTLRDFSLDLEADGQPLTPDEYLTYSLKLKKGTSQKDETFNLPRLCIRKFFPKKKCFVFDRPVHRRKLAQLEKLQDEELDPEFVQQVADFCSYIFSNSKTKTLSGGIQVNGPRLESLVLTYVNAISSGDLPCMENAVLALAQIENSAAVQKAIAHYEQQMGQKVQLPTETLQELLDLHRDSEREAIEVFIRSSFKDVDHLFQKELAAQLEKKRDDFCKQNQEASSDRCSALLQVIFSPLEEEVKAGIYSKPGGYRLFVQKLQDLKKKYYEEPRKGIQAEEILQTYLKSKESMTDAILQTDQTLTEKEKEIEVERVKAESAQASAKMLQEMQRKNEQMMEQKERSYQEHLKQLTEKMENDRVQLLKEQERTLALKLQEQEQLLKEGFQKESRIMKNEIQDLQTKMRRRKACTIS
# Method in brief: (§1)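 Values are fold changes against the detergent-processed vehicle, based on vsn-normalised intensities. Jurkat crude lysate was treated at eight concentrations from 0.1 to 10 mM (10 min at room temperature, then 3 min at 37 °C), solubilised with 0.8% NP40 and benzonase, ultracentrifuged and analysed by TMT-labelled LC-MS/MS over three independent experiments.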
# NKTR = biological target: T2, NKTR (UniProt P30414)
# T2 sequence (whole entry): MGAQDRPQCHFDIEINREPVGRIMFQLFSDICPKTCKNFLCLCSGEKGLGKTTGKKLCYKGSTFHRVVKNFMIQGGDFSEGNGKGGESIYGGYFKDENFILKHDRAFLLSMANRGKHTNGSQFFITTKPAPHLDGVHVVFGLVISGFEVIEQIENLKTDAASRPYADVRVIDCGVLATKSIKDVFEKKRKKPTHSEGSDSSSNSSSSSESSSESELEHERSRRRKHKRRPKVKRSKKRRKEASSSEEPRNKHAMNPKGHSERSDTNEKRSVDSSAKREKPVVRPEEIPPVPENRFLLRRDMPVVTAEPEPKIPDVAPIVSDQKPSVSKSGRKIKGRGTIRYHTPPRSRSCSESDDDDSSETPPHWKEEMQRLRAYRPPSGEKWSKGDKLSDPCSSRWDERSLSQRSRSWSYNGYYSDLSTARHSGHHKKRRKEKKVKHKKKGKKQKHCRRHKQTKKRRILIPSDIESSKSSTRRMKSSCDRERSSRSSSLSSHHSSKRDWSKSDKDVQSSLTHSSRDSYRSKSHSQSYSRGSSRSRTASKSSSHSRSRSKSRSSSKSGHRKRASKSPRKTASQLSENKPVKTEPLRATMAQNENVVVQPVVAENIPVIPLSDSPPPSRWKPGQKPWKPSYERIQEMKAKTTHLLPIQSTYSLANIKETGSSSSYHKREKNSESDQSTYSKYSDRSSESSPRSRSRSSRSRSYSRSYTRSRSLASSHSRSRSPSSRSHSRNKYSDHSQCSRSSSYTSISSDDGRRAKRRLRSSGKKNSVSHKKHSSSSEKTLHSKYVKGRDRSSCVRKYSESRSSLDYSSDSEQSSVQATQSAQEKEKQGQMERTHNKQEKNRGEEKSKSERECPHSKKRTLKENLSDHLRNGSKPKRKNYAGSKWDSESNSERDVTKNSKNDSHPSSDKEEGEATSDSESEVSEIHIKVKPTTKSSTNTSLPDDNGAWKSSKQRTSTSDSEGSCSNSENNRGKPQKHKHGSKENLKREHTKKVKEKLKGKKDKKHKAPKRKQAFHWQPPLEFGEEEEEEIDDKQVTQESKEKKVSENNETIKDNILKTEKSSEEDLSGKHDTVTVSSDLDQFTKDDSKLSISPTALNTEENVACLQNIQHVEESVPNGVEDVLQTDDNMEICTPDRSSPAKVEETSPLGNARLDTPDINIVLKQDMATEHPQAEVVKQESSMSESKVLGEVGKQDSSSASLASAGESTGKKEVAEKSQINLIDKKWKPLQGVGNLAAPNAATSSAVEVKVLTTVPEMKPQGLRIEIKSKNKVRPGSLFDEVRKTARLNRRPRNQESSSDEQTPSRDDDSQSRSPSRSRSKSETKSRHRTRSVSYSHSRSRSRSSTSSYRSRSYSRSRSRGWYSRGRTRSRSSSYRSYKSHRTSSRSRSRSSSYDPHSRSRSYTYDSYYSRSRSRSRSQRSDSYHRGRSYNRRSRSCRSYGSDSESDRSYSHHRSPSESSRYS
# Method in brief: as §1
# SEC24C = biological target: T3, SEC24C (UniProt P53992)
# T3 sequence (whole entry): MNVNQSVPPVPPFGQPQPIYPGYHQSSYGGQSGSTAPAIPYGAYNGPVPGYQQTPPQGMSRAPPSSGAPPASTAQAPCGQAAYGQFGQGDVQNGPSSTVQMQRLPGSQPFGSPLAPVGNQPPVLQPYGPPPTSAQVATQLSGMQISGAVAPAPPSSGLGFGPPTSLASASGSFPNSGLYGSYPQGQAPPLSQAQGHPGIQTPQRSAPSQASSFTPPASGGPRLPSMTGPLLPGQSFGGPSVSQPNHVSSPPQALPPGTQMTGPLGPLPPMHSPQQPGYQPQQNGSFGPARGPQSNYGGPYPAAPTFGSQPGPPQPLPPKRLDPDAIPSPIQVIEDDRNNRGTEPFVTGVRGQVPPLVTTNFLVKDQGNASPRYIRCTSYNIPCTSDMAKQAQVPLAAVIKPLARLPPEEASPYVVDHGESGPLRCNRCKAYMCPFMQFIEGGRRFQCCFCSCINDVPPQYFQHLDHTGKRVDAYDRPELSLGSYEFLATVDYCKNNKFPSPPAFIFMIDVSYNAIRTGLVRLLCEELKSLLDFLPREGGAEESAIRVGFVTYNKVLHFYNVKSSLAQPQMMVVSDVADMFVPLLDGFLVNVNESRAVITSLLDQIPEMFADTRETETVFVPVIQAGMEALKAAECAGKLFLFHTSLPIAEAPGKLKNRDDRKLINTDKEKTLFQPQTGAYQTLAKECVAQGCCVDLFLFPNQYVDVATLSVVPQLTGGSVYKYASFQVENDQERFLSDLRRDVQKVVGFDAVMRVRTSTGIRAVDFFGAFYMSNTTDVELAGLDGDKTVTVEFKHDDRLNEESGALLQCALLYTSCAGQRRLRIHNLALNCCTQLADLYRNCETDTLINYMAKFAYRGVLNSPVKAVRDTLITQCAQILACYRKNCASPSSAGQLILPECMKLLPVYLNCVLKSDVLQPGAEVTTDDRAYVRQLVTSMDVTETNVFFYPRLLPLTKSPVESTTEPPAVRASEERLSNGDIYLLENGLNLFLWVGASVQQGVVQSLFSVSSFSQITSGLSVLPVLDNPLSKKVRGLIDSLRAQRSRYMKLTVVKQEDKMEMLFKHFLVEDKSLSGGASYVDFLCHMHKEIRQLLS
# Method in brief: as §1
# SPAG7 = biological target: T4, SPAG7 (UniProt O75391)
# T4 sequence (whole entry): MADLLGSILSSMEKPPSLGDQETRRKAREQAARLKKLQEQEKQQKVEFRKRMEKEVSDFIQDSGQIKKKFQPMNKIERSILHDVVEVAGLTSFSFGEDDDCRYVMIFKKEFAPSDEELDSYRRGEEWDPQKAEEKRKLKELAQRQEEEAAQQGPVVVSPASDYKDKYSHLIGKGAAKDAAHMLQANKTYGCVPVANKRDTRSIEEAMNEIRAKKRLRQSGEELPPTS
# Method in brief: as §1
# [1] = biological target: T5, UniProt O95294|O95294-2|O95294-3|O95294-4
# T5 sequence (whole entry): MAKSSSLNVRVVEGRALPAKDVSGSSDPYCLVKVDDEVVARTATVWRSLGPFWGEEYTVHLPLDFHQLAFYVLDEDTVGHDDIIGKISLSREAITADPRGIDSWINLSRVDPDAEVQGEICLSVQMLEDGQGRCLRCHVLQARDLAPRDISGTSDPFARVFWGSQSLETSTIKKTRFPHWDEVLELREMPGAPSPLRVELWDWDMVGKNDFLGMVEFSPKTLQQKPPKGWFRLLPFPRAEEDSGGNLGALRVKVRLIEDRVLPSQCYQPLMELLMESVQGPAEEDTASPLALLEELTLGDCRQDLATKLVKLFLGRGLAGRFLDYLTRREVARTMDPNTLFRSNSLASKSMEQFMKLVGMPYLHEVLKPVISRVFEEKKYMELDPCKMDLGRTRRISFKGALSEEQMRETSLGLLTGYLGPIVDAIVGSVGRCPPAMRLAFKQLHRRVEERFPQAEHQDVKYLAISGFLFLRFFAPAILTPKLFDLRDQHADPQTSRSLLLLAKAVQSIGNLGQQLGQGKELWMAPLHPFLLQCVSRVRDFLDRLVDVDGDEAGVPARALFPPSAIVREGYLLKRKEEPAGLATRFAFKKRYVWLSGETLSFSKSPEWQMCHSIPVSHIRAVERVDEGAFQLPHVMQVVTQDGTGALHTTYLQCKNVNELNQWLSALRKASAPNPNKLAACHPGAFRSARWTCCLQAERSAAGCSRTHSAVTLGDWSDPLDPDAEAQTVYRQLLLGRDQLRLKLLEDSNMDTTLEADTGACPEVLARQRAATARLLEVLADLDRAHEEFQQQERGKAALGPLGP
# Method in brief: as §1
# [2] = biological target: T6, UniProt O95379-3|O95379-4
# T6 sequence (whole entry): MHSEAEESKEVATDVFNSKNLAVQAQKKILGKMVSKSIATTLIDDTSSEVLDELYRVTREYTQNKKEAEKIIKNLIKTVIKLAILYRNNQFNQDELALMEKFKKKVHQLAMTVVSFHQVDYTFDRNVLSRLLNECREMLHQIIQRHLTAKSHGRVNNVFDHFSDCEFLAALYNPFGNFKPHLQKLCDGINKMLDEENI
# Method in brief: as §1
# [3] = biological target: T7, UniProt O95983|O95983-2|K7EIE8
# T7 sequence (whole entry): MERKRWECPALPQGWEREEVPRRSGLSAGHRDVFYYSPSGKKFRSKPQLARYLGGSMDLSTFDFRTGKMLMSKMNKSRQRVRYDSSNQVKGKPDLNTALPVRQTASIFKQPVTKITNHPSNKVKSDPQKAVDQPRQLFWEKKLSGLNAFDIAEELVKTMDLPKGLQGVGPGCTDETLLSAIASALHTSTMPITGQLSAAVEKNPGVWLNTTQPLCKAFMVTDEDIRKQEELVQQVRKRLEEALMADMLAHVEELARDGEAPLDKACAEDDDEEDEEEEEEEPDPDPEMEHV
# Method in brief: as §1
smiles,measurement,setting,value
Nc1ncnc2c1ncn2[C@@H]1O[C@H](COP(=O)(O)OP(=O)(O)OP(=O)(O)O)[C@@H](O)[C@H]1O [adenosine triphosphate],NP40-soluble protein abundance,GBP1; concentration: 1mM,0.968 ± 0.053
same,NP40-soluble protein abundance,GBP1; concentration: 2mM,0.96 ± 0.0051
same,NP40-soluble protein abundance,GBP1; concentration: 4mM,0.945 ± 0.011
same,NP40-soluble protein abundance,GBP1; concentration: 6mM,0.979 ± 0.015
same,NP40-soluble protein abundance,GBP1; concentration: 8mM,0.922 ± 0.018
same,NP40-soluble protein abundance,GBP1; concentration: 10mM,0.936 ± 0.03
same,NP40-soluble protein abundance,NKTR; concentration: 1mM,1.53 ± 0.25
same,NP40-soluble protein abundance,NKTR; concentration: 2mM,1.63 ± 0.19
same,NP40-soluble protein abundance,NKTR; concentration: 4mM,1.68 ± 0.23
same,NP40-soluble protein abundance,NKTR; concentration: 6mM,1.83 ± 0.22
same,NP40-soluble protein abundance,NKTR; concentration: 8mM,1.75 ± 0.19
same,NP40-soluble protein abundance,NKTR; concentration: 10mM,1.75 ± 0.22
same,NP40-soluble protein abundance,SEC24C; concentration: 1mM,0.99 ± 0.055
same,NP40-soluble protein abundance,SEC24C; concentration: 2mM,0.987 ± 0.057
same,NP40-soluble protein abundance,SEC24C; concentration: 4mM,0.98 ± 0.043
same,NP40-soluble protein abundance,SEC24C; concentration: 6mM,0.919 ± 0.095
same,NP40-soluble protein abundance,SEC24C; concentration: 8mM,0.981 ± 0.019
same,NP40-soluble protein abundance,SEC24C; concentration: 10mM,0.984 ± 0.074
same,NP40-soluble protein abundance,SPAG7; concentration: 1mM,0.972 ± 0.053
same,NP40-soluble protein abundance,SPAG7; concentration: 2mM,0.964 ± 0.047
same,NP40-soluble protein abundance,SPAG7; concentration: 4mM,0.964 ± 0.04
same,NP40-soluble protein abundance,SPAG7; concentration: 6mM,0.969 ± 0.046
same,NP40-soluble protein abundance,SPAG7; concentration: 8mM,0.9594 ± 0.0036
same,NP40-soluble protein abundance,SPAG7; concentration: 10mM,0.903 ± 0.058
same,NP40-soluble protein abundance,[1]; concentration: 1mM,0.95 ± 0.03
same,NP40-soluble protein abundance,[1]; concentration: 2mM,0.96 ± 0.069
same,NP40-soluble protein abundance,[1]; concentration: 4mM,1.01 ± 0.058
same,NP40-soluble protein abundance,[1]; concentration: 6mM,0.994 ± 0.11
same,NP40-soluble protein abundance,[1]; concentration: 8mM,0.962 ± 0.13
same,NP40-soluble protein abundance,[1]; concentration: 10mM,0.965 ± 0.15
same,NP40-soluble protein abundance,[2]; concentration: 1mM,0.855 ± 0.036
same,NP40-soluble protein abundance,[2]; concentration: 2mM,0.93 ± 0.019
same,NP40-soluble protein abundance,[2]; concentration: 4mM,0.885 ± 0.032
same,NP40-soluble protein abundance,[2]; concentration: 6mM,0.9504 ± 0.0062
same,NP40-soluble protein abundance,[2]; concentration: 8mM,0.932 ± 0.035
same,NP40-soluble protein abundance,[2]; concentration: 10mM,0.85 ± 0.1
same,NP40-soluble protein abundance,[3]; concentration: 1mM,1.03 ± 0.12
same,NP40-soluble protein abundance,[3]; concentration: 2mM,0.983 ± 0.078
same,NP40-soluble protein abundance,[3]; concentration: 4mM,0.98 ± 0.035
